The panel holds about 83,000 compounds, 20% with a hit somewhere; the sample as a whole holds those more often.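 Treatment: one concentration, 48 hours, 96-well format. Scoring: percent growth, with anything below 10 considered active.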 Unmarked numbers belong to inactive results. The source made the active and inactive calls.

This experiment concerns OVCAR-4 ovarian. The experiment can be described thus: NCI-60 one-dose screen, 48 h (100 = growth as untreated, 0 = no growth, -100 = all killed). The note with it: 10 µM unless noted.
Take `N=C(N)c1ccc(-c2ccc(-c3ccc(Cl)cc3Cl)s2)cc1F`: the growth was -24.9% (active).

Turning to `C/C(C=O)=C\c1ccc2c(c1)OCO2`, the growth was 109%.

On to `Cc1ccc(/C=C(\C#N)C(=O)Nc2ncc(Cc3cc(Cl)ccc3Cl)s2)o1`, for which the growth was 1.2% (active).

With `C[C@@H]1CC[C@@]2(OC1)O[C@H]1C[C@H]3[C@@H]4CC=C5C[C@@H](O[C@@H]6O[C@H](CO)[C@@H](O[C@@H]7O[C@@H](CO)[C@H](O)[C@H]7O)[C@H](O)[C@H]6O[C@@H]6O[C@@H](C)[C@H](O)[C@@H](O)[C@H]6O)CC[C@]5(C)[C@H]4CC[C@]3(C)[C@H]1[C@@H]2C`, the growth was -90% (active).

Turning to `CCOC(=O)c1cn2ncnc(Oc3ccc(NC(=O)NC4CC4)c(F)c3)c2c1C`, the growth was 69.7%.

The record behind these values is PubChem BioAssay (NCI).
